Compound activity as filed in PubChem.
RGS16-Gao: modulates binding between human RGS16 and Galphao. binding response (% of control), % at 10 µM. O15492+P09471. 220,000 compounds, 0.38% hits. bead-based flow cytometry RGS16-Galphao binding, fluorescence; actives lie on both sides. AID 1441;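 also: Galphao activated by GDP with aluminum fluoride before binding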
Target sequence (O15492 whole entry, looked up): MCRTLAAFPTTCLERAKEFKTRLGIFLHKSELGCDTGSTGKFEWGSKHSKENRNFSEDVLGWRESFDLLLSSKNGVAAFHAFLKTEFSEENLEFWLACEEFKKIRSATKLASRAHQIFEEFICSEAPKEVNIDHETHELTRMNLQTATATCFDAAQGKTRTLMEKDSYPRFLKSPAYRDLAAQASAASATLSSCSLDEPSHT
Target sequence (P09471 whole entry, looked up): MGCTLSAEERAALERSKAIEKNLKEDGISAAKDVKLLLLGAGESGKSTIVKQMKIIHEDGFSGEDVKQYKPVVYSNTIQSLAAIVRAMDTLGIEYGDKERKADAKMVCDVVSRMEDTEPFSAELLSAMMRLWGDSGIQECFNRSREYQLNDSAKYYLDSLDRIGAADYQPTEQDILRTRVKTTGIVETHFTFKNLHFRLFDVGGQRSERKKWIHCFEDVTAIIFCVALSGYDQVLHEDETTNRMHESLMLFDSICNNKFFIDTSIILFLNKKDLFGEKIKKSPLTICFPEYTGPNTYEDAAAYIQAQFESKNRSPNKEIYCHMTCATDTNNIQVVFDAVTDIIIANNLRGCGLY
RGS7-Gao reg: human RGS7-Galphao interaction regulation; P09471; Multiplexed bead flow cytometry, RGS7-Galphao binding; actives lie on both sides; binding response (% of control), % at 10 µM; 220,000 compounds, 0.35% hits; AID 1439; in the data active = binding response below about 49% or above about 150%; inconclusive = no clear call, values can overlap the other calls; inactive = in between;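 also: fluorescent Galphao held in activated GDP-AlF4 state binding bead-coupled RGS7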
RGS4-Gao reg: modulates binding of RGS4 to human Galphao. P09471. Multiplexed bead flow cytometry; actives lie on both sides. binding response (% of control), % at 10 µM. 220,000 compounds, 0.33% hits. AID 1415; in the data active = binding response below about 49% or above about 150%; inactive = in between;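 also: fluorescent Galphao activated with aluminum fluoride binding bead-coupled RGS4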
RGS8-Gao: regulators of human RGS8-Galphao interaction. P09471. multiplexed bead flow cytometry, RGS8-Galphao binding; actives lie on both sides. response (percent of control binding), % at 10 µM. 220,000 compounds, 0.34% hits. AID 1423; in the data active = response below about 60% or above about 140%; inactive = in between;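 also: Galphao activated as the GDP aluminium fluoride complex binding bead-coupled RGS8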
Avidin bead fluor: avidin bead compound fluorescence profile | Avidin beads, compound fluorescence 488/530 nm, flow cytometry; hits give high values | fluorescence (KMESF) at 10 µM | 220,000 compounds, 0.38% hits; in the data active = fluorescence above about 47
GSH fluor: GSH bead compound fluorescence profile. AID 1776. GSH beads flow cytometry, compound fluorescence 488/530 nm; hits give high values. fluorescence (KMESF) at 10 µM. 190,000 compounds, 0.25% hits; in the data active = fluorescence above about 89;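 also: glutathione beads carrying GST-tagged Bcl family fusion proteins plus one bare bead set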
RGS-Gao: RGS4-Galphao interaction regulator (human); shares compounds with RGS16-Gao; AID 1504; RGS4–Galpha-o binding response, % at 10 µM; multiplexed bead flow cytometry, RGS–Galpha-o binding; 1,600 compounds, 99% hits;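 also: fluorescently labeled Galpha-o bound to GDP with aluminium fluoride binding biotinylated RGS beads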
Avidin counter: counter-screen: compounds disrupting biotin binding to avidin beads; shares compounds with RGS16-Gao; streptavidin beads, fluorescein-biotin binding, flow cytometry; inhibition, % at 10 µM; 1,700 tested, under 10 active; AID 1783;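 active = inhibition above 50%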;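 also: median green fluorescence of gated singlet beads compared with DMSO control wells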
RGS8-Gao confirm: RGS8-Galphao interaction regulation, single point confirmation. shares compounds with RGS16-Gao. bead-based flow cytometry RGS8-Galphao binding, fluorescence; actives lie on both sides. binding response (% of control), % at 10 µM. 1,700 compounds, 3% hits. AID 1836; in the data active = binding response below about 72% or above about 130%; inactive = in between;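 also: Galphao activated as GDP AlF4 complex before binding bead RGS8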
RGS7-Gao confirm: confirmation of regulators of human RGS7-Galphao interaction | bead-based flow cytometry RGS7-Galphao binding; actives lie on both sides | 1,700 compounds, 7.8% hits | shares compounds with RGS16-Gao | response (percent of control binding), % at 10 µM; in the data active = response below about 75% or above about 130%; inactive = in between;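 also: fluorescent Galphao activated with GDP and aluminum fluoride binding bead-coupled RGS7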
RGS16-Gao conf: RGS16-Galphao interaction regulation, single point confirmation; 1,700 compounds, 4% hits; response (% of control binding), % at 10 µM; shares compounds with RGS16-Gao; bead-based flow cytometry, RGS16-Galphao binding; actives lie on both sides; in the data active = response below about 74% or above about 130%; inactive = in between;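 also: Galphao activated as the GDP aluminium fluoride complex binding bead-coupled RGS16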
RGS4-Gao single: confirmation of regulators of human RGS4-Galphao interaction | RGS4-Galphao binding, multiplexed bead flow cytometry; actives lie on both sides | binding response (% of control), % at 10 µM | AID 1840 | 1,700 compounds, 4% hits | shares compounds with RGS16-Gao; in the data active = binding response below about 74% or above about 130%; inactive = in between
RGS19-Gao conf: confirmation of regulators of human RGS19-Galphao interaction. shares compounds with RGS16-Gao. bead-based flow cytometry RGS19-Galphao binding; actives lie on both sides. response (percent of control binding), % at 10 µM. 1,700 compounds, 5% hits; in the data active = response below about 50% or above about 160%; inactive = in between
A number is an active result; i = inactive; ? = inconclusive; nt = no result shown; [ ] = another dose, or the depositor's remark. A selection: hits, their analogues and other compounds. The true share with any hit is near 1.2%. Unless noted, no rule for the calls is given here.

SMILES	RGS16-Gao	RGS7-Gao reg	RGS4-Gao reg	RGS8-Gao	Avidin bead fluor	GSH fluor	Avidin counter	RGS8-Gao confirm	RGS7-Gao confirm	RGS16-Gao conf	RGS4-Gao single	RGS19-Gao conf	others
CC(C)CCNC(=O)NC(=O)COC(=O)c1cc(S(=O)(=O)N2CCOCC2)ccc1N1CCCCC1	16	13	25	12	i	i	i	i	i	i	i	i
Cc1ccc(S(=O)(=O)NCC2CCC(C(=O)NCc3ccc4c(c3)OCO4)CC2)cc1 (centres undefined)	i	nt	i	nt	nt	i	i	i	i	i	i	i
CCCN(CCC)c1nc(N(CCC)CCC)[nH]c(=O)n1	9.2	5.2	16	20	i	i	i	i	i	i	i	i
Cc1c(NC(=S)NC(=O)C(C)(C)C)c(=O)n(-c2ccccc2)n1C	i	i	i	i	i	i	nt	nt	nt	nt	nt	nt
O=C(CCc1nc2ccccc2s1)OCC(=O)c1ccc[nH]1	i	i	i	i	i	i	nt	nt	nt	nt	nt	nt
CC(=O)Oc1ccc2c(=O)c(Oc3ccccc3)c(C)oc2c1OC(C)=O	i	42.6	48.8	53.7	i	i	i	i	i	i	i	i
COC(=O)c1cccc(NC(=O)c2onc3c2CCCC3)c1	i	i	i	i	i	i	nt	nt	nt	nt	nt	nt
Cc1ccc(S(=O)(=O)N2CCN(C(=O)c3ccccc3)CC2)c(C)c1NS(C)(=O)=O	i	i	i	i	i	i	nt	nt	nt	nt	nt	nt
Cc1cc(NC(=O)c2cc(-c3cccs3)nc3ccccc23)no1	i	256[activator]	i	i	233	i	i	i	i	i	i	i	RGS-Gao=95
CCCCOc1ccc(Cc2cnc(N)nc2N)cc1	i	?	i	i	i	nt	nt	nt	nt	nt	nt	nt
COC(=O)c1cc(S(=O)(=O)NCc2ccc(S(N)(=O)=O)cc2)oc1C	i	?	i	i	i	nt	nt	nt	nt	nt	nt	nt
Cc1ccc(NC(=O)CO/N=C(\N)c2nonc2N)cc1C	25	i	i	i	i	i	i	i	i	i	i	i	RGS-Gao=92
COc1cc(C#N)ccc1OCC(=O)Nc1cccc(S(=O)(=O)N2CCCC2)c1	i	?	i	i	i	i	nt	nt	nt	nt	nt	nt
O=C(NCCOC(=O)c1ccccc1C(=O)OCCNC(=O)c1cccnc1)c1cccnc1	i	i	i	i	i	i	nt	nt	nt	nt	nt	nt
CC(=O)c1cc2c(cc1NC(=O)C1CCC1)OCO2	i	i	i	i	i	i	nt	nt	nt	nt	nt	nt
Cn1nc(Oc2nc(N3CCOCC3)nc(N3CCOCC3)n2)ccc1=O	i	-4.9	-22.7	11.6	i	i	i	i	i	i	i	i
Cn1nnnc1SCC1=C(C(=O)O)N2C(=O)[C@@H](NC(=O)[C@H](O)c3ccccc3)[C@H]2SC1	nt	nt	nt	nt	nt	i	nt	nt	nt	nt	nt	nt
CC(=O)Nc1ccc(C(=O)OCC(=O)NC2CCCCCCC2)cc1	i	i	i	i	i	i	nt	nt	nt	nt	nt	nt
O=c1oc2ccccc2cc1-c1nc2c(s1)CCc1ccccc1-2	i	i	i	i	i	i	nt	nt	nt	nt	nt	nt
CC1(C(=O)N/N=C/c2ccc([N+](=O)[O-])o2)CC1(Br)Br (centres undefined)	13	i	i	i	i	i	i	i	i	i	i	i	RGS-Gao=88
COc1ccccc1NC(=O)Cn1cnc2c(nnn2-c2ccc(C)cc2)c1=O	i	154.1[activator]	i	i	i	i	i	i	i	i	i	i	RGS-Gao=104.3
